# Measurements as given in article PMC7862700, “An all-to-all approach to the identification of sequence-specific readers for epigenetic DNA modifications on cytosine”.
# Key:
# Test in all cases: DAPPL (digital affinity profiling via proximity ligation, sequencing); 10 mM Tris-HCl pH 7.5, 50 mM NaCl, 1 mM DTT, 4% glycerol, room temperature, 30 min; GST-TFs on glutathione beads, 16-mer random dsDNA library, 0.1% formaldehyde crosslink after washing; high values mean tight binding
# FLI1 = biological target: T1, FLI1 (Homo sapiens, UniProt Q01543 1-452); settings: protein: recombinant; tags: N-terminal GST; dsDNA, one strand shown
# T1 sequence: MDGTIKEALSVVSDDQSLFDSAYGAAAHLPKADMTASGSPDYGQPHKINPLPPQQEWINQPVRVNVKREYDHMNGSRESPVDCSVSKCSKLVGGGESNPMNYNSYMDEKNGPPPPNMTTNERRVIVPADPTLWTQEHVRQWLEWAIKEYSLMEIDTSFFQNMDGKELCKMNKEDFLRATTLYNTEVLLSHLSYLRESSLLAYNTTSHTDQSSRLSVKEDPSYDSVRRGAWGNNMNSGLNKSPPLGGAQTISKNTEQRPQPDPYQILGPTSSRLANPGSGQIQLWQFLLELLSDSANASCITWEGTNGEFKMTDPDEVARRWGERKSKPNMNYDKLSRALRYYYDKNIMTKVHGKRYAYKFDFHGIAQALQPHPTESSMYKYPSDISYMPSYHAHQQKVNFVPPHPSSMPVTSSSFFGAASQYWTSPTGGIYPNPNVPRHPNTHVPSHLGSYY
# Method in brief: (§1)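 Human transcription factors were made in yeast as GST fusions, captured on glutathione beads and barcoded with DNA. With a tag-only sample included, the pool was incubated with 200 nmole of a random double-stranded 16-mer DNA library in Tris/NaCl/DTT/glycerol buffer at room temperature for 30 min, then crosslinked with 0.1% formaldehyde after washing, ligated by proximity, amplified and sequenced. For binding signal, each hexamer's read frequency for a factor is divided by its frequency for the tag-only sample.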
# ELK1 = biological target: T2, ELK1 (Homo sapiens, UniProt P19419 1-428); settings: protein: recombinant; tags: N-terminal GST; dsDNA, one strand shown
# T2 sequence: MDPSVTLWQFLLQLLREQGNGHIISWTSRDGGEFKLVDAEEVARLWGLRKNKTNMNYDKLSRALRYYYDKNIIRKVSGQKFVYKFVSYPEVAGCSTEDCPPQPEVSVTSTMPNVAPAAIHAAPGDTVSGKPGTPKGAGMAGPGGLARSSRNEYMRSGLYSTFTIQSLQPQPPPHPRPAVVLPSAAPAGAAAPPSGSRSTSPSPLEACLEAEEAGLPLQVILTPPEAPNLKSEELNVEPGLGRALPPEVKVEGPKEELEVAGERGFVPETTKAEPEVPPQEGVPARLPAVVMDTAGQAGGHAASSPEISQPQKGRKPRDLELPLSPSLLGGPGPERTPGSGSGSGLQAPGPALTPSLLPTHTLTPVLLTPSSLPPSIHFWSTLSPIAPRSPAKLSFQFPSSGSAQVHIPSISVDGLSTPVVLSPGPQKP
# Method in brief: as §1
# GABPA = biological target: T3, GABPA (Homo sapiens, UniProt Q06546 1-454); settings: protein: recombinant; tags: N-terminal GST; dsDNA, one strand shown
# T3 sequence: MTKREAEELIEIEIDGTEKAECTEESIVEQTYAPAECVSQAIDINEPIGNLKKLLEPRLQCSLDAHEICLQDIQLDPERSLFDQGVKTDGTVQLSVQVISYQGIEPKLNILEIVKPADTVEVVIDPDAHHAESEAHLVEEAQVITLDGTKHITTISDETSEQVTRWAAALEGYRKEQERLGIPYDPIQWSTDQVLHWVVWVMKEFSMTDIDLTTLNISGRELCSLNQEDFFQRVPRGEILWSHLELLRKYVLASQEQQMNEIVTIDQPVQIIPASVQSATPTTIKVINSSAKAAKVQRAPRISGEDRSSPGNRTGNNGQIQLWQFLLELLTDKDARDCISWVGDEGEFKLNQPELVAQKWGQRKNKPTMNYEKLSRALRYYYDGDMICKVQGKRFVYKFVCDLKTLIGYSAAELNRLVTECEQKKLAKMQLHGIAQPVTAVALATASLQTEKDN
# Method in brief: as §1
# ERG = biological target: T4, ERG (Homo sapiens, UniProt P11308 1-479); settings: protein: recombinant; tags: N-terminal GST; dsDNA, one strand shown
# T4 sequence: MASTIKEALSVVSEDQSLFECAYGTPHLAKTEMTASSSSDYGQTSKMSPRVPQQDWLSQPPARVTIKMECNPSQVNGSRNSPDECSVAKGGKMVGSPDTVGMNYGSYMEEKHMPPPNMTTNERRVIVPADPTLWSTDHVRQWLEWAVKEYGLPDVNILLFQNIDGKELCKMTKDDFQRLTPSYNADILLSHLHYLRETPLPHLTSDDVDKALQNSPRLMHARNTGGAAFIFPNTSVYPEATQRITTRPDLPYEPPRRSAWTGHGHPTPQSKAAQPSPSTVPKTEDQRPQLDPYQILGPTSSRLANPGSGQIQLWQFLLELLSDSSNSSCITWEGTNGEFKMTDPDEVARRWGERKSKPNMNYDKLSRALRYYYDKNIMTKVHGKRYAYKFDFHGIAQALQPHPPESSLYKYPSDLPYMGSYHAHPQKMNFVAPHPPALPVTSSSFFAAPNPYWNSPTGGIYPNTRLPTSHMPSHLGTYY
# Method in brief: as §1
# ELF1 = ELF1 (Homo sapiens, UniProt P32519 1-619); settings: protein: recombinant; tags: N-terminal GST; dsDNA, one strand shown
# ELF1, sequence (P32519 whole entry): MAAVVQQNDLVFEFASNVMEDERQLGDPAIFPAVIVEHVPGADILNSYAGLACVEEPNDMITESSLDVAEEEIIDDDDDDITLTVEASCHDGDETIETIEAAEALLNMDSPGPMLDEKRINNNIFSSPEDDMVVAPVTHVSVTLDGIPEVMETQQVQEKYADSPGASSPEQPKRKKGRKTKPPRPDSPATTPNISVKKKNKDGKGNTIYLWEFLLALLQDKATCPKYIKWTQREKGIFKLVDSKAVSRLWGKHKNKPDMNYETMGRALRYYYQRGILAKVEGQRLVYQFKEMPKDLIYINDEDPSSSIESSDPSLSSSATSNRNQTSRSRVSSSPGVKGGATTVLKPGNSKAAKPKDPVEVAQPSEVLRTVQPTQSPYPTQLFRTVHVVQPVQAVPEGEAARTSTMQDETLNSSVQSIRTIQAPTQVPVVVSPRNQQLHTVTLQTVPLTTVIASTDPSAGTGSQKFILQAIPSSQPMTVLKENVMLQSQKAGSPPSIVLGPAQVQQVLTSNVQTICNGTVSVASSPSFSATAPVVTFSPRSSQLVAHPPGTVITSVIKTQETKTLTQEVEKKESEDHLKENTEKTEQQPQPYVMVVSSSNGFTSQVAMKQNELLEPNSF
# Method in brief: as §1
# EHF = biological target: T5, EHF (Homo sapiens, UniProt Q9NZC4 1-300); settings: protein: recombinant; tags: N-terminal GST; dsDNA, one strand shown
# T5 sequence: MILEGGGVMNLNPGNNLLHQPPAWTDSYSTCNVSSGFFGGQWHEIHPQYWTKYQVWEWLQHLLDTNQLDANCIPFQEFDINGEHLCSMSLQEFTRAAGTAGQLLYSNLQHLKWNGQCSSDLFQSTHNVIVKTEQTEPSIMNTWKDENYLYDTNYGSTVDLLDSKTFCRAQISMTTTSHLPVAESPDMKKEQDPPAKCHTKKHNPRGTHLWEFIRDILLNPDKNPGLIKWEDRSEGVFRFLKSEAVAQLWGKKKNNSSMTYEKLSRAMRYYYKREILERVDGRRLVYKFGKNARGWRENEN
# Method in brief: as §1
# SPI1 = SPI1 (Homo sapiens, UniProt P17947 1-270); settings: protein: recombinant; tags: N-terminal GST; dsDNA, one strand shown
# Method in brief: as §1
# SPIB = SPIB (Homo sapiens, UniProt Q01892 1-262); settings: protein: recombinant; tags: N-terminal GST; dsDNA, one strand shown
# SPIB, sequence (Q01892 whole entry): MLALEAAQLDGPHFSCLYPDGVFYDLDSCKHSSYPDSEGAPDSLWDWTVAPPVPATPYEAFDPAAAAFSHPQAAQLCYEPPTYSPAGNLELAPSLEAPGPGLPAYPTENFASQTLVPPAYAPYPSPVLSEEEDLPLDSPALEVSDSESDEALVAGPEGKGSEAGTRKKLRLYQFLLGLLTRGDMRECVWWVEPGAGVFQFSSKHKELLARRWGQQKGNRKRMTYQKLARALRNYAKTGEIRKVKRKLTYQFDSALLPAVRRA
# Method in brief: as §1
# ELK3 = biological target: T6, ELK3 (Homo sapiens, UniProt P41970 1-407); settings: protein: recombinant; tags: N-terminal GST; dsDNA, one strand shown
# T6 sequence: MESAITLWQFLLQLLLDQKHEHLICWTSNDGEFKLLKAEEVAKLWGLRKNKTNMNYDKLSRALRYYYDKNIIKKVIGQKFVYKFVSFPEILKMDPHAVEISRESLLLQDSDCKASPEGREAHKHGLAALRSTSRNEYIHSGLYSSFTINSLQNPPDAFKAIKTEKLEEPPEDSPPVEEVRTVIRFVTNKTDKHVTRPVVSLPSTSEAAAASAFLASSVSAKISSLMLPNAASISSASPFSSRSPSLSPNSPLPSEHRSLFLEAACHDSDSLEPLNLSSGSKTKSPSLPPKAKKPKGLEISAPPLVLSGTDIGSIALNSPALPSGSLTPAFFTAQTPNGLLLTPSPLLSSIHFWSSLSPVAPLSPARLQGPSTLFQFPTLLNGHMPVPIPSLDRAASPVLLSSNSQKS
# Method in brief: as §1
# FEV = biological target: T7, FEV (Homo sapiens, UniProt Q99581 1-238); settings: protein: recombinant; tags: N-terminal GST; dsDNA, one strand shown
# T7 sequence: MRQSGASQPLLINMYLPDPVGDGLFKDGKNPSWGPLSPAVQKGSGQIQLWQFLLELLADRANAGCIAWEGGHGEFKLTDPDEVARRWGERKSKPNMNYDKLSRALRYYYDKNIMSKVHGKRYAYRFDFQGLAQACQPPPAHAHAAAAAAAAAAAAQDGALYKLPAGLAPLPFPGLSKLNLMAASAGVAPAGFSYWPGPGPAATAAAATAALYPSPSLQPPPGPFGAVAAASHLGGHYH
# Method in brief: as §1
# ETV5 = ETV5 (Homo sapiens, UniProt P41161 1-510); settings: protein: recombinant; tags: N-terminal GST; dsDNA, one strand shown
# ETV5, sequence (P41161 whole entry): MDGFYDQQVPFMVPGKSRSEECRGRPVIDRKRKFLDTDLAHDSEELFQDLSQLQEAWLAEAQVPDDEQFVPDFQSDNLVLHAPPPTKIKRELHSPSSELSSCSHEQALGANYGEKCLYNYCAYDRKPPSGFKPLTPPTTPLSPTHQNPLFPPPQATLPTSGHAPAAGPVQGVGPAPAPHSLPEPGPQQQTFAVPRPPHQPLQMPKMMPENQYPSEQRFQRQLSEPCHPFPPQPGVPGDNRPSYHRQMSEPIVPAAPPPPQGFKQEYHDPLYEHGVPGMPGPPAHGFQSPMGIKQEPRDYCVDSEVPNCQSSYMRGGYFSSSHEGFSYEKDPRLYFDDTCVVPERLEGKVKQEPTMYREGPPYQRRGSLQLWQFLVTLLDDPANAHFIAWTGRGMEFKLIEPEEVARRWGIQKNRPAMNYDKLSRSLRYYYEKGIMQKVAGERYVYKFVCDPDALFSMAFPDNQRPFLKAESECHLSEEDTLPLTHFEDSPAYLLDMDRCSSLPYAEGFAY
# Method in brief: as §1
# HSF1 = HSF1 (Homo sapiens, UniProt Q00613 1-529); settings: protein: recombinant; tags: N-terminal GST; chain copies: 3; dsDNA, one strand shown
# HSF1, sequence (Q00613 whole entry): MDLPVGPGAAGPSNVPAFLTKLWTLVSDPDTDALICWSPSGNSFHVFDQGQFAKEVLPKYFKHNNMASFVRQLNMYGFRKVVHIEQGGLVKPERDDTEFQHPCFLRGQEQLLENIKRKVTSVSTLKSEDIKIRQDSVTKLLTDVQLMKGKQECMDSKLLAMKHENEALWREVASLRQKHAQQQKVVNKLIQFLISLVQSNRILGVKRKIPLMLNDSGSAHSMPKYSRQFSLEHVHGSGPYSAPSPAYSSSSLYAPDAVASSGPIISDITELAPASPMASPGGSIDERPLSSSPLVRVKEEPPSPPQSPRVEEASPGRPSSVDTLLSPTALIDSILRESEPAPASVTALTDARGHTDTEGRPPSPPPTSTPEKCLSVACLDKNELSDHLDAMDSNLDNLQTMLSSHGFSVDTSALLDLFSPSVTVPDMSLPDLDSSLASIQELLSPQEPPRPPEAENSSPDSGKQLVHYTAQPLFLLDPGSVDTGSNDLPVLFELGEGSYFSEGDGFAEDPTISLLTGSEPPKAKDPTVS
# Method in brief: as §1
# SPIC = biological target: T8, SPIC (Homo sapiens, UniProt Q8N5J4 1-248); settings: protein: recombinant; tags: N-terminal GST; dsDNA, one strand shown
# T8 sequence: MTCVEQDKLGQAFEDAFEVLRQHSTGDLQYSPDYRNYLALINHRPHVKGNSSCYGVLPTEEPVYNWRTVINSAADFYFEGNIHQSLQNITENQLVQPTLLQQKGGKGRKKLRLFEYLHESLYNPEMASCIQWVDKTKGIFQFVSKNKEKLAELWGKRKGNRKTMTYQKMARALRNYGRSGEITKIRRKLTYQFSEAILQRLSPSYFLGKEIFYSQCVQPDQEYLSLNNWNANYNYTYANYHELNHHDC
# Method in brief: as §1
# ELF4 = ELF4 (Homo sapiens, UniProt Q99607 1-663); settings: protein: recombinant; tags: N-terminal GST; dsDNA, one strand shown
# ELF4, sequence (Q99607 whole entry): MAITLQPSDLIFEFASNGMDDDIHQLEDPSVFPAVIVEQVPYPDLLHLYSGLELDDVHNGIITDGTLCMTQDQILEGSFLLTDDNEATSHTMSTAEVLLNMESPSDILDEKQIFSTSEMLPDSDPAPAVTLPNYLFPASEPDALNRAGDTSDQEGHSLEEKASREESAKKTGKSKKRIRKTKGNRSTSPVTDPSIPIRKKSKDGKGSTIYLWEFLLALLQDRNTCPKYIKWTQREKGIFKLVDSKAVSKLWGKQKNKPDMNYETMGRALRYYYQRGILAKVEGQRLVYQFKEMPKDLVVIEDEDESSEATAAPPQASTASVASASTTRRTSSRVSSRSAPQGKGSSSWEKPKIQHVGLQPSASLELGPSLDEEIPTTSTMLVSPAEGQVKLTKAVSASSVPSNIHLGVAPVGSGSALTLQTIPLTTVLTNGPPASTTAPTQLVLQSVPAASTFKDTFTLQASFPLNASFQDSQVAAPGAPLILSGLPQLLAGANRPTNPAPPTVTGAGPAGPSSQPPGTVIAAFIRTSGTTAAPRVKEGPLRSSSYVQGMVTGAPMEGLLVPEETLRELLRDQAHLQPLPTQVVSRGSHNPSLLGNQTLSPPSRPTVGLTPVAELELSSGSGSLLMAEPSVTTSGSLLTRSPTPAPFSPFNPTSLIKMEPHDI
# Method in brief: as §1
# ELK4 = biological target: T9, ELK4 (Homo sapiens, UniProt P28324-2 1-405); settings: protein: recombinant; tags: N-terminal GST; dsDNA, one strand shown
# T9 sequence: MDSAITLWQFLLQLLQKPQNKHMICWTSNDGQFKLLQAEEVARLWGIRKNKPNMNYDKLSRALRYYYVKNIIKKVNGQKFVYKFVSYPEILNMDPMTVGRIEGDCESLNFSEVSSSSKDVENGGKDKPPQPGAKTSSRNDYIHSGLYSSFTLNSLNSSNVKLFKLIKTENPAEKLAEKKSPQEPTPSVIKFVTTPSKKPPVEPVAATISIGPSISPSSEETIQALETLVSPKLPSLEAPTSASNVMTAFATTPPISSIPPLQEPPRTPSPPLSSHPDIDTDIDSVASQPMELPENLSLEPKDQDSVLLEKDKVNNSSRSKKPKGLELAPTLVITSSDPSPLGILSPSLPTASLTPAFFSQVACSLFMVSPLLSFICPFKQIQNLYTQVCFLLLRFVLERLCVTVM
# Method in brief: as §1
# ETV2 = biological target: T10, ETV2 (Homo sapiens, UniProt O00321 1-342); settings: protein: recombinant; tags: N-terminal GST; dsDNA, one strand shown
# T10 sequence: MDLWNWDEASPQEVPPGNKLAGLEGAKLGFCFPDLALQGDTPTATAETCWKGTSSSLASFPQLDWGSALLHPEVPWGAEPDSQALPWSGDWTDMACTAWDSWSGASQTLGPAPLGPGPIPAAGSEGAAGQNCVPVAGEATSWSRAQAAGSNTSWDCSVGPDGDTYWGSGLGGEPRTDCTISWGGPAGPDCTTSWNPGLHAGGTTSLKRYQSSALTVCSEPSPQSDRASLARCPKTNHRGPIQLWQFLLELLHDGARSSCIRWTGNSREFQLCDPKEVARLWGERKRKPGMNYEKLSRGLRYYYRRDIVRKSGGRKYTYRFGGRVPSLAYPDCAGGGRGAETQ
# Method in brief: as §1
# ELF3 = biological target: T11, ELF3 (Homo sapiens, UniProt P78545 1-371); settings: protein: recombinant; tags: N-terminal GST; dsDNA, one strand shown
# T11 sequence: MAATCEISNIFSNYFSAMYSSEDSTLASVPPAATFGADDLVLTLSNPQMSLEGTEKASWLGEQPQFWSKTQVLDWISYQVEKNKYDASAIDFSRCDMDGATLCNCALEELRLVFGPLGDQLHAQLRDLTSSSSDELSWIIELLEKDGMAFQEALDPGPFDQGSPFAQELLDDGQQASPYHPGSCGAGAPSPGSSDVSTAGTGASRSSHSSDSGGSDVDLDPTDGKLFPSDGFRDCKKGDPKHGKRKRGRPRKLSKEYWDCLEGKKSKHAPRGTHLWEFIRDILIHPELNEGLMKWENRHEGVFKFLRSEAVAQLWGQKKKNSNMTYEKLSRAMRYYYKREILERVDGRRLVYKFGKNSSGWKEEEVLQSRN
# Method in brief: as §1
# CRX = CRX (Homo sapiens, UniProt O43186 1-299); settings: protein: recombinant; tags: N-terminal GST; dsDNA, one strand shown
# CRX, sequence (O43186 whole entry): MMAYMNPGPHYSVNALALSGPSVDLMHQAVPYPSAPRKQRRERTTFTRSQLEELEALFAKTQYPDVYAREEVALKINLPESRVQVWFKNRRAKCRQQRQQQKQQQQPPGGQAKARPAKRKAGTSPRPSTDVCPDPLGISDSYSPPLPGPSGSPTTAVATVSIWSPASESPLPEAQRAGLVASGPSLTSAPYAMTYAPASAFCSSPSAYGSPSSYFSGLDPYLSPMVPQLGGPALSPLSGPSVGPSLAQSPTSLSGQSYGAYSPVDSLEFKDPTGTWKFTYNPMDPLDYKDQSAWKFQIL
# Method in brief: as §1
# ETV1 = ETV1 (Homo sapiens, UniProt P50549 1-477); settings: protein: recombinant; tags: N-terminal GST; dsDNA, one strand shown
# ETV1, sequence (P50549 whole entry): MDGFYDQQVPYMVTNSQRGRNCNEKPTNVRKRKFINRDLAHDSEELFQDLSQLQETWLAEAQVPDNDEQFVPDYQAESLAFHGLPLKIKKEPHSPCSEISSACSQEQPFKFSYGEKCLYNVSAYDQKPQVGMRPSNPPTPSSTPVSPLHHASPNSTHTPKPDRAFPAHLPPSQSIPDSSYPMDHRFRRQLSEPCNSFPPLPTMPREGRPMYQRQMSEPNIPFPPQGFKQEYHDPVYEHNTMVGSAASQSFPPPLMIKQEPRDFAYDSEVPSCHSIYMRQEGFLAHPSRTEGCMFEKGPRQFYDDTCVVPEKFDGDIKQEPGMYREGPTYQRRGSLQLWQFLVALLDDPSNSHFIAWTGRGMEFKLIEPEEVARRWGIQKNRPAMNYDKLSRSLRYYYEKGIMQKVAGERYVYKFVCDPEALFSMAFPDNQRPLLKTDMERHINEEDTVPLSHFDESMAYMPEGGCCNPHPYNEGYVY
# Method in brief: as §1
sequence,measurement,setting,value
TATTTC,binding signal,FLI1,"2.04 fold enrichment (6-mer frequency, TF over GST control)"
same,binding signal,ELK1,"2.09 fold enrichment (6-mer frequency, TF over GST control)"
same,binding signal,GABPA,"2.06 fold enrichment (6-mer frequency, TF over GST control)"
same,binding signal,ERG,"2.32 fold enrichment (6-mer frequency, TF over GST control)"
same,binding signal,ELF1,"2.06 fold enrichment (6-mer frequency, TF over GST control)"
same,binding signal,EHF,"2.21 fold enrichment (6-mer frequency, TF over GST control)"
same,binding signal,SPI1,"2.02 fold enrichment (6-mer frequency, TF over GST control)"
same,binding signal,SPIB,"2.19 fold enrichment (6-mer frequency, TF over GST control)"
same,binding signal,ELK3,"2.21 fold enrichment (6-mer frequency, TF over GST control)"
same,binding signal,FEV,"2.32 fold enrichment (6-mer frequency, TF over GST control)"
same,binding signal,ETV5,"2.13 fold enrichment (6-mer frequency, TF over GST control)"
same,binding signal,HSF1,"1.69 fold enrichment (6-mer frequency, TF over GST control)"
same,binding signal,SPIC,"2.38 fold enrichment (6-mer frequency, TF over GST control)"
same,binding signal,ELF4,"2.01 fold enrichment (6-mer frequency, TF over GST control)"
same,binding signal,ELK4,"2.24 fold enrichment (6-mer frequency, TF over GST control)"
same,binding signal,ETV2,"2.11 fold enrichment (6-mer frequency, TF over GST control)"
same,binding signal,ELF3,"2.09 fold enrichment (6-mer frequency, TF over GST control)"
same,binding signal,CRX,"1.64 fold enrichment (6-mer frequency, TF over GST control)"
same,binding signal,ETV1,"2.14 fold enrichment (6-mer frequency, TF over GST control)"
